Screen size: about 140,000 compounds; about 1,400 (1%) were called active. What follows is part of a selection rich in actives, with near analogues and random picks from the rest. A number with no mark means an inactive call. Rule as the data show it: active = inhibition above about 17%; inactive = the rest.

The target of this assay is Neuropeptide Y receptor type 2 (Homo sapiens) (UniProt P49146). The assay is described as follows: NPY-Y2 receptor antagonists, primary screen, cell-based (AID 793).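 Also: 0% = vehicle with agonist challenge and 100% = reference antagonist with challenge.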 As to conditions: NPY-Y2 expressing cells, antagonist mode; at 2.7 µM; active compounds read high.
Neuropeptide Y receptor type 2 (Homo sapiens), sequence (P49146 whole entry, looked up): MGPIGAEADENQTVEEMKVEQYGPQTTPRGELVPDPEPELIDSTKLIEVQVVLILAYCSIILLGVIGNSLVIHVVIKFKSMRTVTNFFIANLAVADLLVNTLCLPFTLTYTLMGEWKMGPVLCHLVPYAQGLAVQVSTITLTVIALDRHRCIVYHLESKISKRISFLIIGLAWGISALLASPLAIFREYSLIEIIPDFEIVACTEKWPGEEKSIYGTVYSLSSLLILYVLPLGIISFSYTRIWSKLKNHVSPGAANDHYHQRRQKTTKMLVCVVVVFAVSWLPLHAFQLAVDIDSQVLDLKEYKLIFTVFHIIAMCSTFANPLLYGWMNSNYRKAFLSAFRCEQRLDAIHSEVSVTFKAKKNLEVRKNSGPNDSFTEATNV
Turning to `CN1CCN(C(=S)SCC(=O)Nc2ccc(Cl)cc2C(=O)c2ccccc2)CC1`, the inhibition is 6.46%.
For `O=C(COC(=O)c1ccccc1)Nc1ccc(Cl)cc1C(=O)c1ccccc1` the value was 34.7% (active).
For `O=C(CCNS(=O)(=O)c1ccccc1)Nc1ccc(Cl)cc1C(=O)c1ccccc1` the value was 2.34%; for `CN1CCN(Cc2ccc(OC(F)(F)F)cc2)CC1`, 3.95%.
Take `CCOC(=O)c1c(-c2ccccc2)oc2ccc(OC(=O)N(C)C)cc12`: the inhibition was 4.26%.

(Values after PubChem BioAssay AID793 (The Scripps Research Institute Molecular Screening Center, 2007).)
